Drawing on paper PMC7862700, “An all-to-all approach to the identification of sequence-specific readers for epigenetic DNA modifications on cytosine”, this text covers binding signal for one sequence.

What all share (test): DAPPL (digital affinity profiling via proximity ligation, sequencing); 10 mM Tris-HCl pH 7.5, 50 mM NaCl, 1 mM DTT, 4% glycerol, room temperature, 30 min; GST-TFs on glutathione beads, 16-mer random dsDNA library, 0.1% formaldehyde crosslink after washing; high values mean tight binding
The target of one assay is T1, FLI1 (Homo sapiens, UniProt Q01543 1-452).
T1 sequence: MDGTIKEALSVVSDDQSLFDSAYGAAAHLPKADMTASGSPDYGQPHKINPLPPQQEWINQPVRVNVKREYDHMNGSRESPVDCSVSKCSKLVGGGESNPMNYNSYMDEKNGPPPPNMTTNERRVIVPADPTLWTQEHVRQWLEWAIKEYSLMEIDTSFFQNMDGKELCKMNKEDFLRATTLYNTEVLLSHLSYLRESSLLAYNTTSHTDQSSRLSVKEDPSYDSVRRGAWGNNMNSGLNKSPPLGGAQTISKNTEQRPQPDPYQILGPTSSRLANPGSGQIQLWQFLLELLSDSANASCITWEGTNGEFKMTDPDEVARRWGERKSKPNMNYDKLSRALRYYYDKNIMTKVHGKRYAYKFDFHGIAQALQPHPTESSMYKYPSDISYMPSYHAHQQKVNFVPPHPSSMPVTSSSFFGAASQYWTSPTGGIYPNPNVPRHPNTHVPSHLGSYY
As to conditions: protein: recombinant; tags: N-terminal GST; dsDNA, one strand shown. The method, boiled down:
(§1)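 Binding signal is each hexamer's read frequency for a factor divided by its frequency in the tag-only sample. The factors were GST-fused human transcription factors from yeast, captured on glutathione beads, DNA-barcoded and pooled with that sample. Pools were incubated with 200 nmole of a random double-stranded 16-mer DNA library in Tris/NaCl/DTT/glycerol buffer at room temperature for 30 min, then washed, crosslinked with 0.1% formaldehyde, proximity-ligated with BsaI/T4 ligase (1 h, 37 °C), PCR-amplified and sequenced on an Illumina NextSeq500.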

The next assay concerns the target T2, ELK1 (Homo sapiens, UniProt P19419 1-428).
T2 sequence: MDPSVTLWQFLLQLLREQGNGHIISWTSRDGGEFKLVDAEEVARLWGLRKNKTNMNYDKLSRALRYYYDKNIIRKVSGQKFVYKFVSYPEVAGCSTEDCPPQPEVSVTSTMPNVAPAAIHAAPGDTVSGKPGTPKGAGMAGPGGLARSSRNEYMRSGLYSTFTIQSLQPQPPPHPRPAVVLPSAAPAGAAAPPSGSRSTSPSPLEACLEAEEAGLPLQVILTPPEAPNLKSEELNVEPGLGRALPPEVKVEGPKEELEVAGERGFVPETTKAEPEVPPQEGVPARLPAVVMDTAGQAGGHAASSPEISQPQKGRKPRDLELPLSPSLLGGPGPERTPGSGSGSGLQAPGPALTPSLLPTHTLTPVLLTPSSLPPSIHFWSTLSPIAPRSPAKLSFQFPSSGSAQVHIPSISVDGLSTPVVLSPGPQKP
As to conditions: protein: recombinant; tags: N-terminal GST; dsDNA, one strand shown. The method, boiled down:
as §1

The target in another assay is T3, GABPA (Homo sapiens, UniProt Q06546 1-454).
T3 sequence: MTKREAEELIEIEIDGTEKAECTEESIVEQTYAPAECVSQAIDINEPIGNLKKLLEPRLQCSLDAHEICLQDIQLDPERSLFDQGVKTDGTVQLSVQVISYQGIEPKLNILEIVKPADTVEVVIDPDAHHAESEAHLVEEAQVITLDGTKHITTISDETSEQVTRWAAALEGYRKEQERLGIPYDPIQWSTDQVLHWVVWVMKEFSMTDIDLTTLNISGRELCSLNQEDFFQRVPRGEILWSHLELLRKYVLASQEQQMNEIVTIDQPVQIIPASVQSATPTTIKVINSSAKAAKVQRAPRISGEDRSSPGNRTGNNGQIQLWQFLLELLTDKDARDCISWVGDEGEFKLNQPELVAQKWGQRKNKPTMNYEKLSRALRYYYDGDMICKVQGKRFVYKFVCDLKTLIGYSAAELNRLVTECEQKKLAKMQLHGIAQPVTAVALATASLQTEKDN
As to conditions: protein: recombinant; tags: N-terminal GST; dsDNA, one strand shown. The method, boiled down:
as §1

A further assay has as its target T4, ERG (Homo sapiens, UniProt P11308 1-479).
T4 sequence: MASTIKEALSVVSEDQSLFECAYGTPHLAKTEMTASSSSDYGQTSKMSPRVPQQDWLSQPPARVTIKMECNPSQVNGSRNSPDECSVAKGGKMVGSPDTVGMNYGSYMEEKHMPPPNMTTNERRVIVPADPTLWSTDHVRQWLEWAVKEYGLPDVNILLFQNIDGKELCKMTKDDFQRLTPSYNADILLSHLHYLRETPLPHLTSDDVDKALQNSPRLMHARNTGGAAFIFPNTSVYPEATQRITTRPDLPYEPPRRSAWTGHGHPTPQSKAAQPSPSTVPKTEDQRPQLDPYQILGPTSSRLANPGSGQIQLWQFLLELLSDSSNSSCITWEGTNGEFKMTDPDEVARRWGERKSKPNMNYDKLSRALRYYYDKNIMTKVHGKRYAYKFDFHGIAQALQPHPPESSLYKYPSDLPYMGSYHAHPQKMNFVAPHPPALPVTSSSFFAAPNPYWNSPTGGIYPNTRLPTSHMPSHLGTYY
As to conditions: protein: recombinant; tags: N-terminal GST; dsDNA, one strand shown. The method, boiled down:
as §1

The next assay has as its target ELF1 (Homo sapiens, UniProt P32519 1-619). The following applies: protein: recombinant; tags: N-terminal GST; dsDNA, one strand shown. The method in brief: as §1
A further assay addresses T5, EHF (Homo sapiens, UniProt Q9NZC4 1-300).
T5 sequence: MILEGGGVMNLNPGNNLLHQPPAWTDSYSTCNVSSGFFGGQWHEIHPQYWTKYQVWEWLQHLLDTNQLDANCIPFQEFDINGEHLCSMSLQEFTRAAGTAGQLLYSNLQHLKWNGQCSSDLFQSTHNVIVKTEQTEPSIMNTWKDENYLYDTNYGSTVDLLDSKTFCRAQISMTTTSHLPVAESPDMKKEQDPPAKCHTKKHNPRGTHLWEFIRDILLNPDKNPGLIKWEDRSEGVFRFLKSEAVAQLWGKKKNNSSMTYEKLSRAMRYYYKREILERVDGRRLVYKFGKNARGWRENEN
The following applies: protein: recombinant; tags: N-terminal GST; dsDNA, one strand shown. The method in brief:
as §1

The target of another assay is SPI1 (Homo sapiens, UniProt P17947 1-270). As to conditions: protein: recombinant; tags: N-terminal GST; dsDNA, one strand shown. The method in brief:
as §1

The target in another assay is SPIB (Homo sapiens, UniProt Q01892 1-262). The following applies: protein: recombinant; tags: N-terminal GST; dsDNA, one strand shown. The method, boiled down: as §1
SPIB, sequence (Q01892 whole entry): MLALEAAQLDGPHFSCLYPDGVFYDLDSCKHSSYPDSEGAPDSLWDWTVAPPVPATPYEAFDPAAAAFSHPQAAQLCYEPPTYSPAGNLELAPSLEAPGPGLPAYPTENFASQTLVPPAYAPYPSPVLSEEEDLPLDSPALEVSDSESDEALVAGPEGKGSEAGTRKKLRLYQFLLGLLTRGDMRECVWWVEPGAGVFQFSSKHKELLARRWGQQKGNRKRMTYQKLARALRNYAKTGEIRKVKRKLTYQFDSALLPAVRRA
The target in another assay is T6, ELK3 (Homo sapiens, UniProt P41970 1-407).
T6 sequence: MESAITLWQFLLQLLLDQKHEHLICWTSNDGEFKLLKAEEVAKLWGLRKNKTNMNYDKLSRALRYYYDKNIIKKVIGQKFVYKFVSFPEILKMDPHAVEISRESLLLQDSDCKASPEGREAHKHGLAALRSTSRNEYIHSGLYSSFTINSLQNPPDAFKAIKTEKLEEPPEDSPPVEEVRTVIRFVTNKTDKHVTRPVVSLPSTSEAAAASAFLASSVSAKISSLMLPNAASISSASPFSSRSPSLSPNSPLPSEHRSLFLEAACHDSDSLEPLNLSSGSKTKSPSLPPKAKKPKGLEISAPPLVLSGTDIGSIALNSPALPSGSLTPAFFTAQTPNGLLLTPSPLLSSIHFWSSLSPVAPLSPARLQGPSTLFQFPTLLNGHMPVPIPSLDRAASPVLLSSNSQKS
As to conditions: protein: recombinant; tags: N-terminal GST; dsDNA, one strand shown. The method, boiled down: as §1

Another assay deals with T7, FEV (Homo sapiens, UniProt Q99581 1-238).
T7 sequence: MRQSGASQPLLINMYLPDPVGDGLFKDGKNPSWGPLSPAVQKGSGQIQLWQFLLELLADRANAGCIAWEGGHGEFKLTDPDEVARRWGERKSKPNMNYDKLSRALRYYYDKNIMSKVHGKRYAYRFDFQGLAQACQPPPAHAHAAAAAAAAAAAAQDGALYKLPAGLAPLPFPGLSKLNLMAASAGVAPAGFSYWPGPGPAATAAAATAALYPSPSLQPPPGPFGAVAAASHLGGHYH
The following applies: protein: recombinant; tags: N-terminal GST; dsDNA, one strand shown. The method in brief:
as §1

In the next assay the target is ETV5 (Homo sapiens, UniProt P41161 1-510). As to conditions: protein: recombinant; tags: N-terminal GST; dsDNA, one strand shown. The method, boiled down: as §1
ETV5, sequence (P41161 whole entry): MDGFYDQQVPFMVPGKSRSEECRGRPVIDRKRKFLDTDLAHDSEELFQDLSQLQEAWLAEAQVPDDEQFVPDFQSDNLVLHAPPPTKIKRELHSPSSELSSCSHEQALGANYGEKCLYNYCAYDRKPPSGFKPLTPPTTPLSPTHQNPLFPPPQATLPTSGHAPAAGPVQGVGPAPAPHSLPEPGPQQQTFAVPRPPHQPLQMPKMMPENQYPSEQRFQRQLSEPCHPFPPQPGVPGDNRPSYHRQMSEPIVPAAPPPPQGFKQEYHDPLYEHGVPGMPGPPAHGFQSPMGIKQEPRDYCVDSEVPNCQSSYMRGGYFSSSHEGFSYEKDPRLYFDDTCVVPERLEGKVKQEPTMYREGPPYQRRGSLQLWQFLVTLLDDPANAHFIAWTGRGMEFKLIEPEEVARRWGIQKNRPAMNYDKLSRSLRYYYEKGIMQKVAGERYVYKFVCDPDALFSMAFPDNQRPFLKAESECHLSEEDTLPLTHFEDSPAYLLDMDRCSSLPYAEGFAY
The target of a further assay is HSF1 (Homo sapiens, UniProt Q00613 1-529). As to conditions: protein: recombinant; tags: N-terminal GST; chain copies: 3; dsDNA, one strand shown. The method, boiled down: as §1
HSF1, sequence (Q00613 whole entry): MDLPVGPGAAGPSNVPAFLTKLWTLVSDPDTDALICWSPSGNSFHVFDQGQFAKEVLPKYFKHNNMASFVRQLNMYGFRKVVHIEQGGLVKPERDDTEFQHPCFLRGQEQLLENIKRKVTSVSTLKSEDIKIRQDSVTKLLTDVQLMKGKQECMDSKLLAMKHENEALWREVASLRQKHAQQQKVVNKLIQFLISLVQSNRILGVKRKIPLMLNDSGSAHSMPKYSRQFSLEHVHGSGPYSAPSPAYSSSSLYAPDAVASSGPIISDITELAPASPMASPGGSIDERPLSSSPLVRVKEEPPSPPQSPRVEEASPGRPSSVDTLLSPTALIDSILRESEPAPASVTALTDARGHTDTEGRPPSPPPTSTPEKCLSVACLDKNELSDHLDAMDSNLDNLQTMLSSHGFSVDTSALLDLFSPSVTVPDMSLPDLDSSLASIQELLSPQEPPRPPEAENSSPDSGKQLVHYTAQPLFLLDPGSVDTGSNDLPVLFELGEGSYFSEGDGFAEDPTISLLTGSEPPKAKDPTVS
The next assay deals with T8, SPIC (Homo sapiens, UniProt Q8N5J4 1-248).
T8 sequence: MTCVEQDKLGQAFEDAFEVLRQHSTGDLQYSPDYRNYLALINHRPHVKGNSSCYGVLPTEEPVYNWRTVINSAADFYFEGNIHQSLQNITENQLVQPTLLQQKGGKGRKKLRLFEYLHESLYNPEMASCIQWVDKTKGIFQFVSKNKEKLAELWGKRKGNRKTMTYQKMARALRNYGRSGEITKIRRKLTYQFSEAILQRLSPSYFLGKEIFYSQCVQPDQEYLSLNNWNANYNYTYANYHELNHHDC
The following applies: protein: recombinant; tags: N-terminal GST; dsDNA, one strand shown. The method in brief:
as §1

The target of another assay is ELF4 (Homo sapiens, UniProt Q99607 1-663). The following applies: protein: recombinant; tags: N-terminal GST; dsDNA, one strand shown. The method, boiled down:
as §1

The next assay concerns the target T9, ELK4 (Homo sapiens, UniProt P28324-2 1-405).
T9 sequence: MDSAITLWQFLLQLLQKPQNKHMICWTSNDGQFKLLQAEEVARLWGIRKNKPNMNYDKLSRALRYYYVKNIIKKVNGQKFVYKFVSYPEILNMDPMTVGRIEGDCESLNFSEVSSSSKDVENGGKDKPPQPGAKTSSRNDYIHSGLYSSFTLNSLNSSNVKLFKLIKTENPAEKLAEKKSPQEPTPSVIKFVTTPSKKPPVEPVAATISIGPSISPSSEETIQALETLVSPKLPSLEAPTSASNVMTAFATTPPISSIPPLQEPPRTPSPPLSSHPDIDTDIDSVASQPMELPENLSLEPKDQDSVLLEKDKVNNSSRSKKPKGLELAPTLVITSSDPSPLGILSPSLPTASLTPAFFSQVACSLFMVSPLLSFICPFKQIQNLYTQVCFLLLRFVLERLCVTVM
As to conditions: protein: recombinant; tags: N-terminal GST; dsDNA, one strand shown. The method, boiled down: as §1

The next assay deals with T10, ETV2 (Homo sapiens, UniProt O00321 1-342).
T10 sequence: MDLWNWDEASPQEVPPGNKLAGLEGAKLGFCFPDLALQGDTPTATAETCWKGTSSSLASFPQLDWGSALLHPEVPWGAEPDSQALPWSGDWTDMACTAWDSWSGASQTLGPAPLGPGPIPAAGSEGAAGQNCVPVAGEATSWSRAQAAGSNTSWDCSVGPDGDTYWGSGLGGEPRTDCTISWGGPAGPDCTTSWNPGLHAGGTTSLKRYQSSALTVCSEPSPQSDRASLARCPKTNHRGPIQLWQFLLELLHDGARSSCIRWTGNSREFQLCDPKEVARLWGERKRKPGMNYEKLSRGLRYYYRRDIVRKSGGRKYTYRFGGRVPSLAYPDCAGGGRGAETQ
As to conditions: protein: recombinant; tags: N-terminal GST; dsDNA, one strand shown. The method in brief:
as §1

For another assay, the target named is T11, ELF3 (Homo sapiens, UniProt P78545 1-371).
T11 sequence: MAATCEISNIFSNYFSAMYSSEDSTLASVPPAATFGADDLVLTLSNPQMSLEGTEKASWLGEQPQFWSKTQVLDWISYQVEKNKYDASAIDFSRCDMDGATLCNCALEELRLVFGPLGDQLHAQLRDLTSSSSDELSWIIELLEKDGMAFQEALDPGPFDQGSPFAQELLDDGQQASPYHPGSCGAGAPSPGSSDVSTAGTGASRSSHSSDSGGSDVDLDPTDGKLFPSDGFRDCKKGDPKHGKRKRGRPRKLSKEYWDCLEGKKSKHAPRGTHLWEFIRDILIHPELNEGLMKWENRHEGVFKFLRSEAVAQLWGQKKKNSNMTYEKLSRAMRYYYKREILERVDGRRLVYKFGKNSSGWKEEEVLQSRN
The following applies: protein: recombinant; tags: N-terminal GST; dsDNA, one strand shown. The method in brief: as §1

The target in a further assay is CRX (Homo sapiens, UniProt O43186 1-299). The following applies: protein: recombinant; tags: N-terminal GST; dsDNA, one strand shown. The method in brief:
as §1

The target of the next assay is ETV1 (Homo sapiens, UniProt P50549 1-477). The following applies: protein: recombinant; tags: N-terminal GST; dsDNA, one strand shown. The method, boiled down: as §1
ETV1, sequence (P50549 whole entry): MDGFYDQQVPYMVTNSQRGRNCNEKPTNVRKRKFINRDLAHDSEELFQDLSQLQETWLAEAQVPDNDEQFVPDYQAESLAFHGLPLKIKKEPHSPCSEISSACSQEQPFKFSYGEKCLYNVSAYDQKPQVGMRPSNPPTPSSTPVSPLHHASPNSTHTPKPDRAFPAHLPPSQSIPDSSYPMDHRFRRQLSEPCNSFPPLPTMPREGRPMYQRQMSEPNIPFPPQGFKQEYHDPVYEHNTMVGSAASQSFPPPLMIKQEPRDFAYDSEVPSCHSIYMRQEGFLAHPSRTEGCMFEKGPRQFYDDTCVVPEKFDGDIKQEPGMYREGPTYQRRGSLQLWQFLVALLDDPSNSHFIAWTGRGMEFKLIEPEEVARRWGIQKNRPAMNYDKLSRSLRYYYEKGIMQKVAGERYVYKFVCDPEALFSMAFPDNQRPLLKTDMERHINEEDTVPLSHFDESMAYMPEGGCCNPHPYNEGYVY

ELF1, sequence (P32519 whole entry): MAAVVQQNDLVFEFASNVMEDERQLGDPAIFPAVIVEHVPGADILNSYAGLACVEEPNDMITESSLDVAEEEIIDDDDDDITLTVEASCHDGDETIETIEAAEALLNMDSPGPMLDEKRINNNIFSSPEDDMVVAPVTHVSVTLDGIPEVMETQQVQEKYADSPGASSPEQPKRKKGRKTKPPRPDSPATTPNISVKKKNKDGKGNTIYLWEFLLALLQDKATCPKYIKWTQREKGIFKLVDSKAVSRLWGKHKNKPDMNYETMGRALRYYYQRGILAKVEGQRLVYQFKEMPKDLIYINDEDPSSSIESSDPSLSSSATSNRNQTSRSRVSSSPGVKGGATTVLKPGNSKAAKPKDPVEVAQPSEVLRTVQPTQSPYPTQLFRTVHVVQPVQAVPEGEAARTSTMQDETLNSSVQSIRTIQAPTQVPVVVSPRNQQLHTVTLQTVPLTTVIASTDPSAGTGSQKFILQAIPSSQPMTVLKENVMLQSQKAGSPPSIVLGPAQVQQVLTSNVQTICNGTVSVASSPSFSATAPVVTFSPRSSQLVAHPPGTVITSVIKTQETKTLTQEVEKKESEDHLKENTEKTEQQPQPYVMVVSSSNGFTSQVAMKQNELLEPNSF
ELF4, sequence (Q99607 whole entry): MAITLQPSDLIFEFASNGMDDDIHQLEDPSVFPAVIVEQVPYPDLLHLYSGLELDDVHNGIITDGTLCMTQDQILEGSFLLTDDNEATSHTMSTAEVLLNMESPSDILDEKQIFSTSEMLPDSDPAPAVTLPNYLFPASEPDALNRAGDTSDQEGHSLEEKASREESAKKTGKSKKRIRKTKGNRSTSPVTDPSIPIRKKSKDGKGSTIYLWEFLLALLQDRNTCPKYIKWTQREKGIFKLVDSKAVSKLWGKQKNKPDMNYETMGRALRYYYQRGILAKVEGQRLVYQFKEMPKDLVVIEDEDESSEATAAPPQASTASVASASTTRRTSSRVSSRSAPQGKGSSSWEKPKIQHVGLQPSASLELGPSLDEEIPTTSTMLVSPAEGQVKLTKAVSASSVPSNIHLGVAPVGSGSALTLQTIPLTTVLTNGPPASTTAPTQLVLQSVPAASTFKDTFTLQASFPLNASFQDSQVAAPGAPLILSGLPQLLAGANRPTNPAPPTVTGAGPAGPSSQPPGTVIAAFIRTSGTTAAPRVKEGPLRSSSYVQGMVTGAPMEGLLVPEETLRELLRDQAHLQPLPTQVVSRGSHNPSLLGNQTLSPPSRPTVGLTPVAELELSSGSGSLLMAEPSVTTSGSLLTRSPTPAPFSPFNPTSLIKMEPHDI
CRX, sequence (O43186 whole entry): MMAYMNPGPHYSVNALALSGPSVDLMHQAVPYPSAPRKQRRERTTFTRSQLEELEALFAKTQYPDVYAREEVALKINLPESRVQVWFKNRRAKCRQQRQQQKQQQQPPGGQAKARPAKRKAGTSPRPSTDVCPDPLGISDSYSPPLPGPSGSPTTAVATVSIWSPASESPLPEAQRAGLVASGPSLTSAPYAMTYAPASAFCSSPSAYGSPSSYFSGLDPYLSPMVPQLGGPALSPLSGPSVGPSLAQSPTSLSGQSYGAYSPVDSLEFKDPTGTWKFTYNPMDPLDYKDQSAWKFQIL

In the case of ATTGCT, the binding signal with FLI1 was 1.24 fold enrichment (6-mer frequency, TF over GST control); with ELK1 it was 1.19 fold enrichment (6-mer frequency, TF over GST control); with GABPA, 1.27 fold enrichment (6-mer frequency, TF over GST control); with ERG, 1.25 fold enrichment (6-mer frequency, TF over GST control); with ELF1, 1.24 fold enrichment (6-mer frequency, TF over GST control); with EHF, 1.31 fold enrichment (6-mer frequency, TF over GST control). Besides, the binding signal was 1.1 fold enrichment (6-mer frequency, TF over GST control) with SPI1; 1.3 fold enrichment (6-mer frequency, TF over GST control) with SPIB; 1.22 fold enrichment (6-mer frequency, TF over GST control) with ELK3; 1.22 fold enrichment (6-mer frequency, TF over GST control) with FEV; 1.16 fold enrichment (6-mer frequency, TF over GST control) with ETV5; 1.14 fold enrichment (6-mer frequency, TF over GST control) in the assay with HSF1. The binding signal is 1.32 fold enrichment (6-mer frequency, TF over GST control) with SPIC; 1.19 fold enrichment (6-mer frequency, TF over GST control) with ELF4; 1.16 fold enrichment (6-mer frequency, TF over GST control) with ELK4; 1.22 fold enrichment (6-mer frequency, TF over GST control) with ETV2; 1.28 fold enrichment (6-mer frequency, TF over GST control) with ELF3; 1.17 fold enrichment (6-mer frequency, TF over GST control) in the assay with CRX. In addition, the binding signal with ETV1 is 1.27 fold enrichment (6-mer frequency, TF over GST control).
